# Laboratory results reported in PubChem BioAssay (NCI).
# The panel holds about 79,000 compounds, 15% with a hit somewhere; the sample as a whole holds those more often. Unmarked numbers belong to inactive results. Calls of active or inactive are those of the source. Cut-off read from the data, not from the text of the source: active = growth inhibition above about 70%; inactive = the rest.
# Assay: NCI Yeast Anticancer Drug Screen. Data for the cln2 rad14 strain (AID 165);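 note: 0% = growth equal to vehicle treated cultures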
# Conditions: S. cerevisiae cln2 rad14 strain, at 50.0 µM, active compounds read high
# Summary of the method: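 Yeast strain cln2 rad14, bearing defects in cell cycle control and DNA repair, serves as the test system; values reflect growth inhibition compared with vehicle.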
row,Structure (SMILES),growth inhibition
1,O=C(CC(=O)N1N=C(N(c2ccccc2)c2ccccc2)CC1c1ccccc1)Nc1ccccc1 (stereo not given),8.3%
2,NS(=O)(=O)c1ccc(NC(=O)Nc2cccc(Cl)c2)cc1,-4.9%
3,[O-][N+]1=C(c2ccccc2)C(c2ccccc2)C(c2ccccc2)O1 (stereo not given),-6%
4,O=[N+]([O-])c1ccc(F)cc1,-17.4%
5,COc1cc(C)c(C#N)c(OC)n1,12.9%
6,Clc1cc(Cl)c(SSc2cc(Cl)c(Cl)cc2Cl)cc1Cl,-71.5%
7,COc1cc2nccnc2c(N)c1OC,-1.7%
8,O=C1c2ccccc2C(c2ccccc2)C1c1ccccc1 (stereo not given),-16.6%
9,Cc1nc2c(=O)[nH]c(=S)[nH]c2[nH]c1=O,12.5%
10,N#CCCCCCCC(N)=O,-1.25%
11,O=C(NNc1c(F)c(F)c(C(F)(F)F)c(F)c1F)c1ccccc1,-64.3%
12,CCCCCCCCCCCCCCNC(=O)C(C)O (stereo not given),-35.2%
13,NC(=O)Cc1nc(O)cc(=O)[nH]1,-13.1%
14,COc1cc(/C=N\N=C(/C)c2ccc(C)cc2C)cc(OC)c1OC,22.9%
15,CSCNC(=S)Nc1ccc(Cl)c(Cl)c1,23.4%
16,Brc1ccc(Nc2ccc(Br)cc2Br)c(Br)c1,11.6%
17,O=c1cc(-c2ccc(O)cc2)oc2cc(O)cc(O)c12,-43.5%
18,O=C1CCCCCCCCCCC1Cc1cc(O)c(CC2CCCCCCCCCCC2=O)cc1O (stereo not given),-12.9%
19,Nc1nc(=S)c2[nH]cnc2[nH]1,-91.7%
20,CC(=O)NO,-7.05%

row,Structure (SMILES),growth inhibition
1,CC1(C)Cc2ccccc2C(C)(Cl)C(=O)N1 (stereo not given),17.9%
2,Cc1ccc(C2(C)CC[C@@H]3C[C@@]32C)c(O)c1 (stereo not given in full),92.2% (active)
3,CCN(CC)C1Oc2cc3c(cc2C(c2cc(OC)c(O)c(OC)c2)C1C)OCO3 (stereo not given),3.35%
4,NOCc1ccc(OCc2ccccc2)cc1,-18.8%
5,CCC(=O)NN(C(C)=O)c1ccccc1,-16.2%
6,Cc1[nH]c(=O)[nH]c(=O)c1C,27.4%
7,COc1ccc(/C=C/C(=O)C(C)(C)CN2CCCCC2)cc1,37.8%
8,C(=N\OCCc1ccccc1)/c1ccccn1,-25.3%
9,CCOC(=O)C(C(=O)c1cccnc1)C(C(=O)OCC)C(=O)c1cccnc1 (stereo not given),20.4%
10,CCCCCCCCCCCCCCCCCC1=NCC(C)O1 (stereo not given),19.6%
11,CC(O)c1ccc2c(c1)Nc1ccccc1S2 (stereo not given),-7.05%
12,Cc1nn(C)c(C#N)c1[N+](=O)[O-],4.4%
13,CCC(C)NC(=O)c1ccccc1C (stereo not given),-10.2%
14,CSC(=S)Nc1cc(C)cc(C)n1,38%
15,COc1cc2c(cc1OC)C(=O)C1(CO)COC(=O)C1C2 (stereo not given),-1.4%
16,CC(=O)Nc1nc(C)c(CC/C=C/c2ccc([N+](=O)[O-])cc2)c(Cl)n1,-6.35%
17,CC(=O)N/N=C1\NN(C(C)=O)C2(S1)C(=O)Nc1ccccc12 (stereo not given),78.5% (active)
18,O=C(O)C(=Cc1cccc2ccc3ccccc3c12)C(=O)O,-4.45%
19,COC(=O)c1ccc(OC(=O)Nc2ccc(Br)cc2)cc1,-4.2%
20,O=C(Nc1ccccc1Cl)c1ccc(Cl)cc1,-16.2%

# Assay: NCI Yeast Anticancer Drug Screen. Data for the bub3 strain (AID 167)
# Conditions: S. cerevisiae bub3 mutant strain, at 50.0 µM, active compounds read high
# Summary of the method: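 Screening used yeast with an engineered genetic alteration affecting cell cycle control. Compound-exposed cultures were compared with vehicle cultures, and reduced growth was taken as inhibition.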
row,Structure (SMILES),growth inhibition
1,O=C(CC(=O)N1N=C(N(c2ccccc2)c2ccccc2)CC1c1ccccc1)Nc1ccccc1 (stereo not given),-0.35%
2,NS(=O)(=O)c1ccc(NC(=O)Nc2cccc(Cl)c2)cc1,46.4%
3,[O-][N+]1=C(c2ccccc2)C(c2ccccc2)C(c2ccccc2)O1 (stereo not given),-19.1%
4,O=[N+]([O-])c1ccc(F)cc1,7.15%
5,COc1cc(C)c(C#N)c(OC)n1,20.2%
6,Clc1cc(Cl)c(SSc2cc(Cl)c(Cl)cc2Cl)cc1Cl,0.75%
7,COc1cc2nccnc2c(N)c1OC,-0.95%
8,O=C1c2ccccc2C(c2ccccc2)C1c1ccccc1 (stereo not given),20.6%
9,Cc1nc2c(=O)[nH]c(=S)[nH]c2[nH]c1=O,-1.3%
10,N#CCCCCCCC(N)=O,-5.6%
11,O=C(NNc1c(F)c(F)c(C(F)(F)F)c(F)c1F)c1ccccc1,-14.8%
12,CCCCCCCCCCCCCCNC(=O)C(C)O (stereo not given),11.3%
13,NC(=O)Cc1nc(O)cc(=O)[nH]1,-1.9%
14,COc1cc(/C=N\N=C(/C)c2ccc(C)cc2C)cc(OC)c1OC,24.9%
15,CSCNC(=S)Nc1ccc(Cl)c(Cl)c1,53%
16,Brc1ccc(Nc2ccc(Br)cc2Br)c(Br)c1,3.8%
17,O=c1cc(-c2ccc(O)cc2)oc2cc(O)cc(O)c12,-20.9%
18,O=C1CCCCCCCCCCC1Cc1cc(O)c(CC2CCCCCCCCCCC2=O)cc1O (stereo not given),-5.8%
19,Nc1nc(=S)c2[nH]cnc2[nH]1,9.55%
20,CC(=O)NO,-4.6%

row,Structure (SMILES),growth inhibition
1,CC1(C)Cc2ccccc2C(C)(Cl)C(=O)N1 (stereo not given),-26.9%
2,Cc1ccc(C2(C)CC[C@@H]3C[C@@]32C)c(O)c1 (stereo not given in full),92.7% (active)
3,CCN(CC)C1Oc2cc3c(cc2C(c2cc(OC)c(O)c(OC)c2)C1C)OCO3 (stereo not given),-7.1%
4,NOCc1ccc(OCc2ccccc2)cc1,-2.4%
5,CCC(=O)NN(C(C)=O)c1ccccc1,8.8%
6,Cc1[nH]c(=O)[nH]c(=O)c1C,-11.9%
7,COc1ccc(/C=C/C(=O)C(C)(C)CN2CCCCC2)cc1,36.5%
8,C(=N\OCCc1ccccc1)/c1ccccn1,9.7%
9,CCOC(=O)C(C(=O)c1cccnc1)C(C(=O)OCC)C(=O)c1cccnc1 (stereo not given),12.1%
10,CCCCCCCCCCCCCCCCCC1=NCC(C)O1 (stereo not given),13.3%
11,CC(O)c1ccc2c(c1)Nc1ccccc1S2 (stereo not given),-24.4%
12,Cc1nn(C)c(C#N)c1[N+](=O)[O-],-16.2%
13,CCC(C)NC(=O)c1ccccc1C (stereo not given),8.15%
14,CSC(=S)Nc1cc(C)cc(C)n1,42.8%
15,COc1cc2c(cc1OC)C(=O)C1(CO)COC(=O)C1C2 (stereo not given),-1%
16,CC(=O)Nc1nc(C)c(CC/C=C/c2ccc([N+](=O)[O-])cc2)c(Cl)n1,27.2%
17,CC(=O)N/N=C1\NN(C(C)=O)C2(S1)C(=O)Nc1ccccc12 (stereo not given),51.8%
18,O=C(O)C(=Cc1cccc2ccc3ccccc3c12)C(=O)O,-1.8%
19,COC(=O)c1ccc(OC(=O)Nc2ccc(Br)cc2)cc1,37.2%
20,O=C(Nc1ccccc1Cl)c1ccc(Cl)cc1,29.1%
